We go through 37 compounds from PubChem BioAssay (NCI).

This is part of a sample that, as a whole, favours compounds with a hit. Of some 83,000 tested, about 20% had one in any assay.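 Method: cells in 96-well plates; compound added at one concentration; 48 h incubation; percent growth measured; values under 10 scored active.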 Active and inactive are the calls of the source.

The test system of the experiment is MDA-MB-468 breast. Description: NCI-60 one-dose screen, 48 h (100 = growth as untreated, 0 = no growth, -100 = all killed). The settings on record: 10 µM unless noted.
Consider `N#CC(C#N)N=Nc1ccc(Cl)cc1Cl`, for which the growth is 58.8% (inactive). `CCN1CCN(C(=O)[C@]23CCC(C)(C)C[C@@H]2C2=CC[C@@H]4[C@@]5(C)C/C(=C/c6ccncc6)C(=O)C(C)(C)[C@@H]5CC[C@@]4(C)[C@]2(C)CC3)CC1`: the growth is -49.8% (active). The result for `CC[C@@H](C)/C=C(C)/C=C/C(=O)c1c(O)c(-c2ccc(O)cc2)cn(OC2CC(=O)CCC(C)OC(=O)CC2O)c1=O` (some centres not stated) reads -29.9% (active); that for `COc1cc(C2CC(=O)c3c(C)nn(-c4nc5ccccc5[nH]4)c3C2)cc(OC)c1OC` (configuration not stated), 82% (inactive); that for `O=C(Nc1nc2cccc(-c3ccc(CN4CCS(=O)(=O)CC4)cc3)n2n1)C1CC1`, 41.5% (inactive). Turning to `CCOc1ccc(C(=O)Nc2ncc(Cc3ccc(F)cc3)s2)cc1`, the growth was 31.9% (inactive). For the compound `COc1ccc(-c2nc(NC(=O)CS(=O)(=O)c3ccc(F)cc3)sc2C)cc1`, the growth is 32% (inactive). Turning to `Fc1ccc(-n2cc(COc3ncnc4sc5c(c34)CCCC5)nn2)cc1Cl`, the growth is 106% (inactive). For `O=C(Nc1ccccn1)[C@H](O)[C@@H](O)C(=O)N1CCOCC1`, the growth was 119% (inactive). As for `Cc1nn(-c2cc(=O)[nH]c3ccc(Cl)cc23)c(N)c1C#N`, the growth was 111% (inactive). In the case of `Cc1ncc(C(=O)Nc2ccc(CN3CCN(C)CC3)c(C(F)(F)F)c2)cc1C#Cc1cnc(N)c2ccc(C#N)cc12` it was 48.2% (inactive); in that of `O=S(=O)(NCCNc1nccc(-c2c(-c3cccc(O)c3)nc3occn23)n1)c1ccc(C(F)(F)F)cc1`, 89% (inactive). As for `NC(=S)N/N=C(/c1cccs1)C1CC1`, the growth was 37.4% (inactive). In the case of `CC1=C(SCCC(=O)OC(C[Se]C2=C(C)C(=O)c3ccccc3C2=O)C(=O)NCCCCCC(=O)OCc2ccccc2)C(=O)c2ccccc2C1=O` (configuration not stated) it was 30.5% (inactive); in that of `CN(C)c1ccc(N=Nc2ccc(Br)cn2)c(O)c1`, -6.7% (active); in that of `O=C(c1ccccc1)N(C(=S)NCCc1ccc(Cl)cc1)c1ccccc1`, 30.3% (inactive). Regarding `COC(=O)c1ccc2[nH]c(O)c(C(=Nc3ccc(N(C)C(=O)CN4CCN(C)CC4)cc3)c3ccc([N+](=O)[O-])cc3)c2c1`, the growth was 85.9% (inactive).

On to `O=C(CCN1C(=O)/C(=C/c2ccc(O)cc2)SC1=S)Nc1ccccc1`, for which the growth was 100% (inactive). Regarding `Nc1ncnc2c1N=C(c1ccc3c(c1)OCO3)CC(c1cccc(Nc3ccnc4cc(C(F)(F)F)ccc34)c1)N2` (configuration not stated), the growth is 86.6% (inactive).

With `CCCCCC(CCCCC)C(=O)O`, the growth was 116% (inactive). In the case of `Cc1cc(-c2ccc(N(C)C)cc2)c2sc(=O)[nH]c2n1`, the growth is 80% (inactive). As to `Cn1cc(-c2nnc(-c3cn(C)c4ncc(Br)cc34)s2)c2cc(Br)ccc21`, the growth is 101% (inactive). The result for `CCOC(=O)C(Cc1cc(I)c(O)c(I)c1)NC(=O)c1ccccc1` (configuration not stated) reads 98.9% (inactive). Regarding `O=C1CC(c2cccc(F)c2)c2c(n[nH]c2-c2ccc(Cl)cc2)N1` (configuration not stated), the growth was 68.4% (inactive).

As to `CCC(=O)Oc1ccc(/C(=C(/C)Cc2cccc(OC)c2)c2ccc(OCCN(C)C)cc2)cc1`, the growth is 76.1% (inactive). Consider `O=c1c2cc(F)ccc2sc2c(NCCN3CCOCC3)nc3ccccc3c12`, for which the growth was 71.3% (inactive). The result for `COc1ccc(C/C(C)=C(/c2ccc(OCCN3CCCCCC3)cc2)c2ccc(OC(=O)NCc3ccccc3)cc2)cc1` reads 83% (inactive); that for `CCN1CCN(c2nc(NCCNc3ccnc4cc(Cl)ccc34)c3ccccc3n2)CC1`, -28.8% (active).

As for `CCN(CC)c1ccc(/C=C/C(=O)c2cccc(NS(C)(=O)=O)c2)cc1`, the growth was 35.4% (inactive).

`N#CC1C(c2ccc(Cl)cc2)=Nc2c(c(-c3ccccc3)nn2-c2ccccc2)C12C(=O)Nc1ccc(Cl)cc12` (configuration not stated): the growth was 26.3% (inactive). The result for `O=C(N/N=C1\c2ccccc2-c2cccc(C(=O)O)c21)c1ccc(O)cc1` reads 90.8% (inactive); that for `Cc1ccc(C2Oc3ccccc3C3CC(c4cccs4)=NN32)cc1` (configuration not stated), 109% (inactive).

With `Cc1ccc(/C=C(/C#N)n2nnc3cccc(F)c32)cc1`, the growth was -16.1% (active). Regarding `CCn1cc(C(=O)NN=C2CCCCCC2)c(=O)c2ccc(C)nc21`, the growth was 85.9% (inactive). Regarding `O=c1[nH]c(-c2cccc(F)c2)cc2cc(F)ccc12`, the growth was 33.2% (inactive). With `Cc1ccc2[nH]c(=S)n(-c3ccc(S(=O)(=O)Nc4ccc(Cl)nn4)cc3)c(=O)c2c1`, the growth was 107% (inactive).

As for `COc1cc2c3c(n(CCCCNCCCn4c5c(c6cc(OC)c(OC)cc6c4=O)C(=O)c4cc6c(cc4-5)OCO6)c(=O)c2cc1OC)-c1cc2c(cc1C3=O)OCO2`, the growth was 97.7% (inactive).
